Measured values taken from PubChem BioAssay AID1159580 (chemical genetic matrix, 2015).
Among all 5,500 compounds or so, about 2,000 (36%) were called active. About 18% were inconclusive and are not listed. Cut-off read from the data, not from the text of the source: active = normalized growth mostly below about 0.91 (no sharp cut-off); inconclusive = no clear call, values can overlap the other calls; inactive = mostly above about 0.92. This is one part of the list.

Test: chemical genetic growth profiling, strain panel (AID 1159580);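 note: tested at 20 µM; growth read once vehicle control cultures reached saturation at 30 °C; 1 = growth at the plate median or of vehicle wells; lower values mean less growth of the strain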
Details: S. cerevisiae deletion strains, growth OD

Measured: normalized growth

Cc1ccc(-c2nn[nH]n2)cc1Cl
inactive: locus YAL013W, strain DEP1, stronger effect = lower value 0.965 | locus YBR229C, strain ROT2, stronger effect = lower value 0.963 | locus YDL101C, strain DUN1, stronger effect = lower value 0.985 | locus YDL134C, strain PPH21, stronger effect = lower value 0.997 | locus YDR150W, strain NUM1, stronger effect = lower value 0.935 | locus YEL061C, strain CIN8, stronger effect = lower value 0.983 | locus YGR078C, strain PAC10, stronger effect = lower value 0.967 | locus YGR229C, strain SMI1, stronger effect = lower value 0.984 | locus YHR030C, strain SLT2, stronger effect = lower value 1 | locus YHR087W, strain rtc3, stronger effect = lower value 0.975 | locus YJR043C, strain POL32, stronger effect = lower value 0.932 | locus YJR075W, strain HOC1, stronger effect = lower value 0.966 | locus YLR039C, strain RIC1, stronger effect = lower value 1 | locus YLR058C, strain SHM2 (second series), stronger effect = lower value 0.962 | locus YLR085C, strain ARP6, stronger effect = lower value 1 | locus YLR262C, strain YPT6, stronger effect = lower value 1 | locus YML094W, strain GIM5, stronger effect = lower value 1 | locus YMR219W, strain ESC1, stronger effect = lower value 0.97 | locus YMR263W, strain SAP30, stronger effect = lower value 0.933 | locus YNL153C, strain GIM3, stronger effect = lower value 0.969 | locus YNL298W, strain CLA4 (second series), stronger effect = lower value 1.02 | locus YNL322C, strain KRE1, stronger effect = lower value 0.947 | locus YNR030W, strain Alg12, stronger effect = lower value 1 | locus YOL006C, strain TOP1, stronger effect = lower value 1.07 | locus YPL055C, strain LGE1, stronger effect = lower value 0.944 | locus YPL241C, strain CIN2, stronger effect = lower value 1.12 | locus YPR135W, strain CTF4, stronger effect = lower value 1.03
